Screens as filed in PubChem.
Tau ThT inhib – inhibitors of human tau fibril formation, thioflavin T binding | P10636 | recombinant tau K18 P301L, heparin-induced fibrillization, ThT fluorescence | Potency, µM (doses to about 57.4 µM), without a hit: at the top dose activity, negative = inhibition, most hits filed as inhibitors | 2.1% of 270,000 active; further: nearly all actives have a fitted effect of over 55% in size
Target sequence (P10636 561-689 P618L limits assumed): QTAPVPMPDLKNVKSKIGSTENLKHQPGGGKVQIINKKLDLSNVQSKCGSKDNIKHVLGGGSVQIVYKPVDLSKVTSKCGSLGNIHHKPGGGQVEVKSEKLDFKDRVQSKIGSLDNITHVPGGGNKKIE
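Aggregation was driven by heparin (20 uM final) acting on recombinant tau […] bearing P301L in 100 mM sodium acetate pH 7; fibrils were detected with Thioflavin T.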
ALDH1A1 inh – blocks purified human ALDH1A1 activity. 7.3% of 220,000 active. P00352. Purified ALDH1A1, NADH fluorescence, propionaldehyde substrate. Potency, µM (titrated, usually from 75.3 µM), for inactives: at the highest dose activity, negative = inhibition, usual class: inhibitors; active means well fitted inhibition curve with a large enough effect, not every such curve was filed as active; inconclusive means small, poorly fitted or top-dose-only effect, or another doubt; inactive means no such curve, though single readings can be large or run the other way;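 further: plate controls were no enzyme wells and a reference inhibitor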
JMJD2E inh – JMJD2E (human) inhibition; Potency, µM (top dose mostly 57.1 µM), for inactives: at the highest dose activity change, negative = inhibition, usual class: inhibitors; JMJD2E catalytic domain, FDH-coupled NADH fluorescence (FDH is formaldehyde dehydrogenase); AID 2147; 1.6% of 230,000 active; active means well fitted inhibition curve with a large enough effect, not every such curve was filed as active; inconclusive means small, poorly fitted or top-dose-only effect, or another doubt; inactive means no such curve, though single readings can be large or run the other way;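 further: 0% = wells with enzyme and -100% = buffer wells without enzyme; nearly all actives have a fitted effect of over 50% in size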
Target sequence (B2RXH2 1-337 limits assumed): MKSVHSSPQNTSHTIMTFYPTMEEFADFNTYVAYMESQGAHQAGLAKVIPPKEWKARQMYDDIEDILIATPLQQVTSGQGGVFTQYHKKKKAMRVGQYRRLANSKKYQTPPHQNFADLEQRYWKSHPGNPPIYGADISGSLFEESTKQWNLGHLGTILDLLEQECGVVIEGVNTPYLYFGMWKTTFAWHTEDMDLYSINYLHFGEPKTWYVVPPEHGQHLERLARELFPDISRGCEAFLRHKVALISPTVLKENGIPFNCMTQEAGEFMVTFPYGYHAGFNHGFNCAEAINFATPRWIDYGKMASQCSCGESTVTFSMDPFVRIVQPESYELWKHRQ
Tau fluor counter – counter-screen for tau fibril formation inhibitors | tau K18 P301L Alexa594 fluorescence, heparin fibrillization | 0.93% of 280,000 active | AID 1463 | Potency, µM (top dose mostly 57.7 µM), inactives show at the highest dose activity change, negative = decrease; further: nearly all actives have a fitted effect of over 55% in size
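Human tau K18 P301L (15 uM unlabeled, 0.24 uM Alexa 594-labeled) in 100 mM sodium acetate pH 7 with 20 uM heparin, 6 hr at 37 C. ThT 30 uM added, 1 hr ambient; Alexa 594 FP and total fluorescence read at 555/632 nm.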
Tau FP inhib – blocks human tau fibril formation measured by polarization. P10636. K18 P301L tau heparin fibrillization, Alexa594 FP, 6 h. Potency, µM (highest dose often 57.7 µM), for the others: at the top dose activity, negative = inhibition, actives largely listed as inhibitors. 0.39% of 280,000 active. AID 1468; further: nearly all actives have a fitted effect of over 55% in size
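Heparin (20 uM) drove fibril formation of recombinant tau K18 P301L, 15 uM unlabeled with 0.24 uM Alexa 594 label, for 6 hr at 37 C in 100 mM sodium acetate pH 7. Fluorescence polarization (555/632 nm) read 1 hr after 30 uM ThT.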
HPGD inh – blocks human HPGD enzyme activity. 4.3% of 150,000 active. P15428. Potency, µM, inactives show at the highest dose activity change, negative = inhibition, actives largely listed as inhibitors. AID 894. purified HPGD, NADH fluorescence kinetic, PGE2 substrate; active means well fitted inhibition curve with a large enough effect, not every such curve was filed as active; inconclusive means small, poorly fitted or top-dose-only effect, or another doubt; inactive means no such curve, though single readings can be large or run the other way
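NADH formation kinetics: reaction with 30 uM PGE2 and 1 mM NAD+ (final), 20 nM enzyme, Tris-HCl pH 8 with Tween 20, after 15 min compound preincubation at room temperature. Fluorescence change, last versus first of five reads.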
* hit, by the source's call; ? = inconclusive; / = no result shown; ! = a repeat was not active; [ ] = remark or other dose. In the library only some 9.9% were active in any assay of this set; here they are far more common. Unless noted, the call rests on the fitted dose curve; in most records, active means well fitted curve in the direction sought with a large enough effect; inconclusive means small, poorly fitted or top-dose-only effect, or another doubt; inactive means no such curve, though single readings can be large; an effect the other way counts as inactive or inconclusive. Unless noted, on the % scale 0 is the no-effect control and ±100 the full control effect; potency means the concentration at half of the fitted maximal effect.

SMILES	Tau ThT inhib	ALDH1A1 inh	JMJD2E inh	Tau fluor counter	Tau FP inhib	HPGD inh
CCOc1ncccc1C(=O)OCC(=O)c1ccc(F)cc1	-9.7%	4.8%	-0.7%	-5.0%	1.0%	/
CCOC(=O)/C=C/C(=O)OCC(=O)Nc1ccc(Cl)cc1Cl	?	25.1µM*	2.2%	4.8%	1.7%	/
Cc1cccc(-n2nnnc2-c2cnccc2C(F)(F)F)c1C	-6.8%	15.8µM*	-7.4%	-9.9%	-10.7%	/
O=C(O)CCN1C(=O)/C(=C\c2cccc(OCC(=O)Nc3ccc(Cl)cc3)c2)SC1=S	12.6µM*	/	-1.3%	-15.5%	-4.1%	/
O=[N+]([O-])c1ccc(COc2ccc(-c3[nH]ncc3-c3ccccc3)c(O)c2)cc1	-6.0%	4.7%	0.1%	?	?	-5.9%
COc1ccc(N=C2NC(=O)/C(=C/C=C/c3ccccc3)S2)cc1	/	/	-8.9%	-3.6%	-11.3%	/
COc1ccccc1-c1cc(C(=O)N2CCCCC2C)no1 (stereo not given)	-9.7%	/	/	-14.7%	-5.9%	/
O=C1CSc2ccc(C(=O)NCC(c3ccco3)N3CCCCC3)cc2N1 (stereo not given)	-15.2%	?	-19.6%	-14.1%	1.7%	/
Cc1nnc(N2CCN(c3cccc(C(F)(F)F)c3)CC2)c2c1nnn2Cc1ccccc1	-10.7%	/	/	-15.6%	-1.8%	/
O=C(CSc1nc(-c2ccccc2)c(-c2ccccc2)[nH]1)Nc1ccc2c(c1)OCO2	-6.1%	?	-3.9%	?	5.5%	?
Clc1ccc(-c2nnc(CSc3nnc(-c4cccs4)n3Cc3ccccc3)o2)cc1	-9.6%	-2.7%	4.2%	-14.6%	-1.8%	-8.5%
O=C(CSc1nc2ccc([N+](=O)[O-])cc2s1)c1ccc2ccccc2c1	?	11.2µM*!	3.5%	-24.3%	-3.7%	-4.2%
NC(=O)c1c(/N=C/c2cccs2)sc2c1CCCC2	2.24µM*	/	-1.2%	-10.4%	-6.0%	/
COc1ccc(NS(=O)(=O)c2ccc(N3CCCCS3(=O)=O)cc2)cc1Cl	7.4%	/	/	-16.5%	-8.2%	/
COc1ccc(Cn2nnc3c(=O)[nH]c(C(=O)NCCc4ccc(F)cc4)nc32)cc1OC	-5.5%	-6.0%	0.6%	3.9%	4.0%	3.16µM*
COc1cc(/C=N/NC(=O)CCn2c3ccccc3c3ccccc32)ccc1O	?	-0.8%	-10.2%	25.1µM*[quencher]	9.6%	-10.9%
Cc1onc(-c2c(F)cccc2Cl)c1C(=O)OCN1C(=O)c2ccccc2C1=O	-10.5%	2.6%	0.9%	-12.4%	-4.6%	1.41µM*
Cc1ccc(S(=O)(=O)N2CCCc3cc(NC(=O)c4ccc(C(C)(C)C)cc4)ccc32)cc1	8.6%	/	/	-5.0%	-1.6%	/
CCN(CC)C(=O)c1sc(NC(=O)c2ccc(OC)c([N+](=O)[O-])c2)c(C#N)c1C	?	-0.8%	-2.8%	-18.5%	12.4%	17.8µM*
CCCNC(=O)Nc1cc(S(=O)(=O)CC)ccc1O	/	/	2.2%	-8.5%	7.6%	/
Nn1cnnc1N/N=C/c1ccc(Cl)c([N+](=O)[O-])c1	25.1µM*	?	-80.3%	-25.9%	?	/
O=C(Nc1ccc(CN2CCCCC2)cc1)Nc1ccc(Br)cc1Cl	-0.2%	-15.7%	11.6%	?	?	/
COc1cc2c(cc1OC)C(COc1ccccc1OC)N(C(=O)c1ccccc1OC)CC2 (stereo not given)	-4.6%	/	/	-2.5%	1.9%	/
CCN(CC)C1CC(=O)N(c2cccc(C)c2)C1=O (stereo not given)	?	3.55µM*	4.2%	-5.5%	0.3%	-27.6%
Cc1ccc(C)c(NC(=O)CSc2nc(=O)n(Cc3ccccn3)c3c2CCC3)c1	-1.4%	/	/	2.1%	-8.2%	/
Cn1c(SCC(=O)N/N=C/c2cc([N+](=O)[O-])ccc2O)nnc1-c1ccccc1	/	/	10µM*	3.5%	9.7%	/
Cc1cc2c(C)nc(N/N=C/c3ccc([N+](=O)[O-])cc3)nc2o1	3.16µM*	10.8%	4.3%	-10.9%	4.4%	-3.7%
COc1ccc(N2CCN(C(=O)CSc3ccccc3N)CC2)cc1	?	25.1µM*	-6.5%	-13.9%	4.3%	?
CCOC(=O)C1=C(C)C(c2ccccc2OC)NC(=O)N1 (stereo not given)	-4.8%	-14.2%	3.9%	-9.2%	-4.0%	-23.4%
